System: Vero E6 infected with SARS-CoV-2
Experiment: inhibition of SARS-CoV-2 cytopathic effect; higher = more antiviral protection, active = above 15
Conditions: 48 h

Measured: inhibition of SARS-CoV-2 cytopathic effect

COc1cc(Br)c(S(=O)(=O)Nc2ccc(C(F)(F)F)c(O[C@@H]3CCN(C)C3)c2)cc1OC
inactive: 1 nM 1.05% | 8.33 nM 2.6% | 100 nM -1.36% | 833.33 nM -0.46% | 10000 nM -2.24%

Nc1nc2ccc(Cl)cc2c2nc(-c3ccco3)nn12
inactive: 1 nM 3.02% | 8.33 nM 1.43% | 100 nM -1.65% | 833.33 nM -3.37% | 10000 nM 1.46%

Cc1cc2nc3c(=O)[nH]c(=O)nc-3n(C[C@H](O)[C@H](O)[C@H](O)CO)c2cc1C [riboflavin]
inactive: 1 nM -3.6% | 8.33 nM -1.59% | 100 nM -1.7% | 833.33 nM 0.03% | 10000 nM 0.32%

Cc1cc(Nc2cc(N3CCN(C)CC3)nc(Sc3ccc(NC(=O)C4CC4)cc3)n2)n[nH]1 [tozasertib]
inactive: 1 nM -0.96% | 8.33 nM -0.86% | 100 nM -0.22% | 833.33 nM 0.2% | 10000 nM -4.18%

CCc1oc2ccccc2c1C(=O)c1cc(Br)c(O)c(Br)c1 [benzbromarone]
inactive: 1 nM -1.45% | 8.33 nM 0.69% | 100 nM -2.5% | 833.33 nM -0.89% | 10000 nM 0.48%

CN1CCN(c2ccc3ccccc3n2)CC1 [N-methylquipazine]
inactive: 1 nM 0.97% | 8.33 nM -1.57% | 100 nM 0.41% | 833.33 nM -1.31% | 10000 nM -0.19%

COc1ccc(CCO[C@@H]2CCCC[C@H]2N2CC[C@@H](O)C2)cc1OC [vernakalant]
inactive: 1 nM -0.46% | 8.33 nM 0.39% | 100 nM -0.75% | 833.33 nM 1.67% | 10000 nM -1.63%

CC(O)CC(=O)O (stereo not drawn) [beta-hydroxybutyrate]
inactive: 1 nM 7.02% | 8.33 nM 2.5% | 100 nM -2.77% | 833.33 nM -2.16% | 10000 nM -1.85%

CN(c1ccc(NC(=O)Nc2ccccc2)cc1)S(=O)(=O)c1cnn(-c2ccc(F)cc2)c1
inactive: 1 nM 2.37% | 8.33 nM 2.39% | 100 nM 0.06% | 833.33 nM -1.77% | 10000 nM 0.18%

O=C(OCC(O)CO)c1ccccc1Nc1ccnc2c(C(F)(F)F)cccc12 (stereo not given) [floctafenine]
inactive: 1 nM 0.71% | 8.33 nM 6.76% | 100 nM 1.82% | 833.33 nM 3.08% | 10000 nM 3.04%

O=C(O)CCN(O)C(=O)CCCCCCCCC1CC1
inactive: 1 nM 2.3% | 8.33 nM -1.05% | 100 nM 1.09% | 833.33 nM 4.48% | 10000 nM 5.29%

CC1CC(OC(=O)C(O)c2ccccc2)CC(C)(C)N1C (stereo not given) [eucatropine]
inactive: 1 nM 0.81% | 8.33 nM 3.45% | 100 nM 1.74% | 833.33 nM 0.69% | 10000 nM 0%

O=[N+]([O-])c1cc([N+](=O)[O-])c(/C=C/c2ccc(Cl)c(Cl)c2)cc1/C=C/c1ccc(Cl)c(Cl)c1
inactive: 1 nM 2% | 8.33 nM 1.02% | 100 nM -3.12% | 833.33 nM -5.26% | 10000 nM -2.22%

CC(C)(C)NC[C@H](O)COc1nsnc1N1CCOCC1 [timolol]
inactive: 1 nM -1.77% | 8.33 nM 0.61% | 100 nM -1.85% | 833.33 nM 3.77% | 10000 nM 0.96%

O=C(O)CCCCCCCC(=O)O [azelaic-acid]
active: 1 nM 24.2%
inactive: 8.33 nM 0.49% | 100 nM -0.06% | 833.33 nM 0.7% | 10000 nM -3.28%

C=CC(=O)Nc1cccc(Oc2nc(Nc3ccc(N4CCN(C)CC4)cc3OC)ncc2Cl)c1
inactive: 1 nM -1.07% | 8.33 nM 3.52% | 100 nM -0.84% | 833.33 nM -9.12% | 10000 nM -11.8%

CCCCCCCCCCCCCCCC(=O)OC[C@@H](NC(=O)C(Cl)Cl)[C@H](O)c1ccc([N+](=O)[O-])cc1 [chloramphenicol-palmitate]
inactive: 1 nM 0.12% | 8.33 nM 0.68% | 100 nM -1.3% | 833.33 nM -1.25% | 10000 nM 0.57%

Clc1ccc(Cn2c(CN3CCCC3)nc3ccccc32)cc1 [clemizole]
inactive: 1 nM -3.82% | 8.33 nM -2.64% | 100 nM -3.58% | 833.33 nM -3.06% | 10000 nM -6.74%

O=C(O)c1ccc(O)c2ncccc12
inactive: 1 nM 0.11% | 8.33 nM 1.32% | 100 nM 1.3% | 833.33 nM 3.02% | 10000 nM 1.28%

c1ccc(Cn2c(N3CCNCC3)nc3ccccc32)cc1 [lerisetron]
inactive: 1 nM 1.65% | 8.33 nM -0.34% | 100 nM -0.91% | 833.33 nM -3.79% | 10000 nM -5.52%

O=C(O)c1cc(=O)c2ccccc2[nH]1 [kynurenic-acid]
inactive: 1 nM 3.61% | 8.33 nM 1.12% | 100 nM 2.79% | 833.33 nM 2.98% | 10000 nM 1.89%

C=C1/C(=C\C=C2/CCC[C@]3(C)[C@@H]([C@H](C)CCCC(C)C)CC[C@@H]23)C[C@@H](O)C[C@@H]1O [alfacalcidol]
inactive: 1 nM 2.5% | 8.33 nM -0.82% | 100 nM -1.14% | 833.33 nM 0.53% | 10000 nM -5.24%

COc1cc2c(cc1OC)CN(CCc1ccc(NC(=O)c3cccc4c(=O)c5cccc(OC)c5[nH]c34)cc1)CC2 [elacridar]
inactive: 1 nM 14.2% | 8.33 nM 2.41% | 100 nM 0.67% | 833.33 nM -0.09% | 10000 nM -4.73%

CCCCCCCCCCCCC/C=C/[C@@H](O)[C@@H](N)CO[P@](=O)(O)OCC[N+](C)(C)C [sphingosylphosphorylcholine]
inactive: 1 nM -0.9% | 8.33 nM -2.99% | 100 nM 3.74% | 833.33 nM -2.02% | 10000 nM 3.54%

C[C@H](/C=C/[C@H](C)C(C)(C)O)[C@H]1CC[C@H]2/C(=C/C=C3C[C@@H](O)C[C@H](O)C3)CCC[C@]12C [paricalcitol]
inactive: 1 nM 0.83% | 8.33 nM 3.37% | 100 nM -0.2% | 833.33 nM 1.21% | 10000 nM -0.81%

c1coc(-c2nnc3sc(C4CCCCC4)nn23)c1 [cardionogen-1]
inactive: 1 nM -0.83% | 8.33 nM -0.13% | 100 nM 0.69% | 833.33 nM -1.37% | 10000 nM -1.68%

CC(O)(CS(=O)(=O)c1ccc(F)cc1)C(=O)Nc1ccc(C#N)c(C(F)(F)F)c1 (stereo not given) [bicalutamide]
inactive: 1 nM -2.58% | 8.33 nM -1.35% | 100 nM 0.77% | 833.33 nM -0.42% | 10000 nM -0.92%

CC(=O)N[C@@H](Cc1ccc(O)cc1)C(=O)O [N-acetyl-tyrosine]
inactive: 1 nM -0.05% | 8.33 nM 1.2% | 100 nM 0.23% | 833.33 nM 2.56% | 10000 nM 4.82%

COc1ccc(-c2coc3cc(O)ccc3c2=O)cc1 [formononetin]
inactive: 1 nM 0.45% | 8.33 nM 1.81% | 100 nM 1.27% | 833.33 nM -2.13% | 10000 nM -0.02%

CC(=O)OCC(=O)NCCCOc1cccc(CN2CCCCC2)c1 [roxatidine-acetate]
inactive: 1 nM -0.88% | 8.33 nM 2.22% | 100 nM -0.37% | 833.33 nM 1.86% | 10000 nM 2.34%

OC(c1ccccc1)(c1ccccc1)C1CCNCC1 [azacyclonol]
inactive: 1 nM -0.3% | 8.33 nM 1.56% | 100 nM -2.53% | 833.33 nM -0.09% | 10000 nM -3.58%

CCS(=O)(=O)N1CC(CC#N)(n2cc(-c3ncnc4[nH]ccc34)cn2)C1 [baricitinib]
inactive: 1 nM 3.34% | 8.33 nM -0.51% | 100 nM -1.28% | 833.33 nM 0.06% | 10000 nM -2.55%

CCCn1cnc2c1c(=O)n(CCCCC(C)=O)c(=O)n2C [propentofylline]
inactive: 1 nM 0.84% | 8.33 nM 2.46% | 100 nM 1.32% | 833.33 nM 2.05% | 10000 nM 0.29%

C1CCC(/N=C(\NC23CC4CC(CC(C4)C2)C3)N2CCOCC2)CC1
inactive: 1 nM 7.27% | 8.33 nM 1.31% | 100 nM 1.69% | 833.33 nM 4.84% | 10000 nM -3.64%

CCc1ccc(Cc2ccc3c(c2)[C@]2(OC3)O[C@H](CO)[C@@H](O)[C@H](O)[C@H]2O)cc1 [tofogliflozin]
inactive: 1 nM -0.25% | 8.33 nM 0.93% | 100 nM 0.26% | 833.33 nM 1.52% | 10000 nM -0.4%

Cn1c(=O)c2c(ncn2CCO)n(C)c1=O [etofylline]
inactive: 1 nM 0.6% | 8.33 nM 0.32% | 100 nM -0.66% | 833.33 nM -1.82% | 10000 nM -1.01%

NC/C(=C/F)CCc1ccc(F)cc1 [mofegiline]
inactive: 1 nM 3.65% | 8.33 nM 2.09% | 100 nM 1.29% | 833.33 nM -1.58% | 10000 nM -3.87%

CN1CCN(c2cc3c(cc2F)c(=O)c(C(=O)O)cn3-c2ccc(F)cc2)CC1 [difloxacin]
inactive: 1 nM -1.68% | 8.33 nM 2.12% | 100 nM 0.47% | 833.33 nM 0.94% | 10000 nM 1.41%

N#CCC(=O)c1ccccc1
inactive: 1 nM 4.1% | 8.33 nM 4.15% | 100 nM 0.67% | 833.33 nM 2.33% | 10000 nM -0.41%

CCCN1C[C@H](CSC)C[C@@H]2c3cccc4[nH]cc(c34)C[C@H]21 [pergolide]
inactive: 1 nM -0.15% | 8.33 nM -0.75% | 100 nM 0.68% | 833.33 nM 0.65% | 10000 nM -1.92%

From the supplement of paper PMC13380429
